Results as given in PubChem BioAssay (NCATS).
Inconclusive results are not listed. Activity calls are given as the source filed them. Calls follow the shape of the dose curve; as a rule, active = well fitted inhibition curve with a large enough effect; inconclusive = small, poorly fitted or top-dose-only effect; inactive = flat fitted curve, though single readings scatter.

Experiments:
Experiment in all cases: qHTS profiling for inhibitors of Plasmodium falciparum proliferation (AID 504749); also: nearly all actives have a fitted effect of over 60% in size
Settings in all cases: P. falciparum in erythrocytes, SYBR Green DNA, 72 h; series mostly up to 28.7 µM
CP260 = system: CP260
Summary of the method: (§1)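 P. falciparum-infected erythrocytes (0.3% parasitemia, 2.5% hematocrit) incubated with compound 72 h at 37 C, 5% CO2. Parasite DNA detected by SYBR Green after lysis, overnight at room temperature; normalised to 0.29 uM artemisinin and DMSO.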

CP262 = system: CP262
Summary of the method: as §1

CP265 = system: CP265
Summary of the method: as §1

CP266 = system: CP266
Summary of the method: as §1

CP268 = system: CP268
Summary of the method: as §1

CP269 = system: CP269
Summary of the method: as §1

CP286 = system: CP286
Summary of the method: as §1

CP291 = system: CP291
Summary of the method: as §1

CP297 = system: CP297
Summary of the method: as §1

CP305 = system: CP305
Summary of the method: as §1

CP315 = system: CP315
Summary of the method: as §1

CP325 = system: CP325
Summary of the method: as §1

CP329 = system: CP329
Summary of the method: as §1

CP335 = system: CP335
Summary of the method: as §1

DFO2036 = system: DFO2036
Summary of the method: as §1

DIV14 = system: DIV14
Summary of the method: as §1

DIV17 = system: DIV17
Summary of the method: as §1

DIV30 = system: DIV30
Summary of the method: as §1

ECU = system: ECU
Summary of the method: as §1

FAB9 = system: FAB9
Summary of the method: as §1

GB4 = system: GB4
Summary of the method: as §1

HB3 = system: HB3
Summary of the method: as §1

ICS = system: ICS
Summary of the method: as §1

JCK = system: JCK
Summary of the method: as §1

N140 = system: N140
Summary of the method: as §1

P93_24 = system: P93_24
Summary of the method: as §1

P94_40 = system: P94_40
Summary of the method: as §1

PAD = system: PAD
Summary of the method: as §1

PC26 = system: PC26
Summary of the method: as §1

PC49 = system: PC49
Summary of the method: as §1

SC27B = system: SC27B
Summary of the method: as §1

TAB109 = system: TAB109
Summary of the method: as §1

TAB113 = system: TAB113
Summary of the method: as §1

TAB165 = system: TAB165
Summary of the method: as §1

W2 = system: W2
Summary of the method: as §1

Measured: Potency
Potency is read from the fitted curve at half-maximal effect.

O=C(O)[C@@H](S)[C@H](S)C(=O)O
active: CP260 5.01 µM | CP262 6.75 µM | CP265 8.91 µM | CP266 9.53 µM | CP268 13.5 µM | CP269 6.75 µM | CP286 7.08 µM | CP291 12 µM | CP297 15.1 µM | CP305 7.57 µM | CP315 15.1 µM | CP325 9.53 µM | CP329 10.7 µM | CP335 6.75 µM | DFO2036 8.91 µM | DIV14 8.49 µM | DIV17 13.5 µM | DIV30 6.75 µM | ECU 11.2 µM | FAB9 11.2 µM | GB4 13.5 µM | HB3 10 µM | ICS 8.91 µM | JCK 11.2 µM | N140 7.94 µM | P93_24 4.47 µM | P94_40 4.47 µM | PAD 8.91 µM | PC26 8.49 µM | PC49 11.2 µM | SC27B 11.2 µM | TAB109 5.62 µM | TAB113 11.2 µM | TAB165 11.2 µM | W2 3.38 µM
